# Screening data as filed in PubChem BioAssay.
# Pf growth 96h – Primary qHTS for delayed death inhibitors of the malarial parasite plastid, 96 hour incubation; P. falciparum luciferase reporter growth, 96 h; Potency, µM (top dose mostly 28.7 µM), for the others: at the highest dose activity change, negative = inhibition, actives largely listed as inhibitors; 6.9% of 320,000 active; further: potency means the concentration at half of the fitted maximal effect
#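 96 h incubation, 37 C, 5% CO2, of luciferase-reporter P. falciparum-infected RBCs (2% hematocrit, 0.05% parasitemia final) with test compounds; endpoint luminescence.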
# Lassa entry inh – qHTS for Inhibitors of binding or entry into cells for Lassa Virus; Lassa virus pseudotype entry inhibition, cell reporter; 1.2% of 300,000 active; Potency, µM (highest dose often 37.9 µM), for inactives: top-dose activity change, negative = inhibition, actives largely listed as inhibitors; calls by dose curve; tested in HEK293 cells; further: potency means the concentration at half of the fitted maximal effect; nearly all actives have a fitted effect of over 50% in size
# HCV inhibitor – qHTS Assay for Inhibitors of Hepatitis C Virus (HCV) | 3.4% of 340,000 active | Potency, µM (top dose mostly 41.8 µM), for the others: at the top dose activity change, negative = inhibition, usual class: inhibitors | Huh7.5.1 HCVcc-Cre infection, luciferase reporter, 44 h | AID 651820, 2012; further: potency means the concentration at half of the fitted maximal effect
#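 Cells seeded at 1,000/well and cultured 4 h, then compounds added followed by HCVcc-Cre virus (~0.5 moi). After 44 h further culture, luciferase substrate was added, plates held 15 min at room temperature, and luminescence read for 15 sec.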
# HCMV antiviral – qHTS Assay for inhibitors of the human cytomegalovirus (HCMV); 4.5% of 410,000 active; activity change, negative = inhibition, % at 57.5 µM; HFF cells, HCMV-luciferase reporter, 72 h; hits give low values; in the data active means activity change below about -60%; inconclusive means no clear call, values can overlap the other calls; inactive means above about -39%
#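 Screen run at 2 compound doses on HFFs infected with reporter HCMV, MOI 1 PFU/cell. Luciferase activity from cell lysates at 72 h post infection gave inhibition relative to buffer-only and Salinomycin wells.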
# MARV entry inh – qHTS for inhibitors of binding or entry into cells for Marburg Virus; Potency, µM (series often up to 37.8 µM), without a hit: at the highest dose activity change, negative = inhibition, actives largely listed as inhibitors; AID 540276, 2011; 1.8% of 300,000 active; Marburg virus pseudotyped entry inhibition, cell reporter; calls by dose curve; tested in HEK293 cells; further: potency means the concentration at half of the fitted maximal effect
# Pf growth 48h – Primary qHTS for delayed death inhibitors of the malarial parasite plastid, 48 hour incubation. P. falciparum luciferase growth in erythrocytes, 48 h. Potency, µM (titrated, usually from 28.7 µM), for inactives: at the top dose activity change, negative = inhibition, hits mostly inhibitors. 5.9% of 310,000 active; further: potency means the concentration at half of the fitted maximal effect
#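 Erythrocytes infected with P. falciparum carrying an integrated firefly luciferase reporter (2% hematocrit, 0.1% parasitemia final) were exposed to compounds in RPMI 1640 with 0.5% Albumax at 37 C, 5% CO2. Growth inhibition was scored as reduced luminescence.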
# An asterisk follows results filed as active; ? = inconclusive; / = no result shown; ! = not confirmed by another sample; [ ] = dose if it differs, or a comment. Most compounds without a hit are left out; they make up all but 14% or so of the library. Unless noted, the call rests on the fitted dose curve; in most records, active means well fitted inhibition curve with a large enough effect; inconclusive means small, poorly fitted or top-dose-only effect, or another doubt; inactive means no such curve, though single readings can be large or run the other way. On the % scale 0 is the no-effect control and ±100 the full control effect.
SMILES,Pf growth 96h,Lassa entry inh,HCV inhibitor,HCMV antiviral,MARV entry inh,Pf growth 48h
CN(C)CCC(c1ccccc1)c1ccccn1 (centres undefined),24%,13%,5µM*!,-9,?,14%
CCOC(=O)c1c(-c2ccccc2)oc2ccc(N(C(C)=O)S(=O)(=O)c3cc(C)ccc3C)cc12,/,-11%[46.1 µM],/,-106*,-12%[46.1 µM],/
Cc1ccccc1CC1C(=O)Nc2ccc(Br)cc21 (centres undefined),/,-4%[46.1 µM],/,?,-1%[46.1 µM],/
Cc1cc(Cl)ccc1OCC(=O)N1CCC(c2nc3ccccc3s2)CC1,/,2%[46.1 µM],/,-16,2%[46.1 µM],/
O=C(NCC(c1ccc2c(c1)OCO2)N1CCN(c2ccccc2)CC1)C(=O)Nc1ccccc1 (centres undefined),/,?,/,-9,/,/
NCCc1ccn[nH]1,-3%,/,0%,-67*,/,-1%
Cc1ccc(NC(=O)CSc2ncnc3c2sc2ccccc23)cc1C,/,9%[46.1 µM],/,5,/,/
Cc1ccc(-n2ncc3c(SCc4cccnc4)ncnc32)c(C)c1,?,2.8µM*,11µM*,-84*,?,?
CCOC(=O)c1ccc2[nH]c(CSc3nnc(-c4cccc(F)c4)n3C)cc(=O)c2c1,/,-1%[46.1 µM],/,9,/,/
CCOCCCNC(=O)c1ccc(-n2c(-c3ccccc3)cc3c2CCCC3)cc1,/,?,/,-66*,/,/
Nc1nc(N2CCCCC2)c(C=O)c(N2CCCCC2)n1,4%,?,11%,13,-24%[46.1 µM],-16%
COc1ccc(CCNC2=CC(=O)N(c3ccc(F)cc3)C2=O)cc1,3.3µM*,?,-11%,-5,-18%,1%
CCN(CC(=O)Nc1ccc(OC)cc1)C(=O)c1ccccc1Sc1ccccc1C#N,18%,-18%,22µM*,-19,?,?
CN1C[C@H](C(=O)N[C@]2(C)O[C@@]3(O)[C@@H]4CCCN4C(=O)[C@H](Cc4ccccc4)N3C2=O)CC2c3cccc4[nH]cc(c34)C[C@H]21 (some centres undefined),1.3µM*,/,14%,-19,/,1.9µM*
CCN1CCN(C(=O)c2ccccc2N(Cc2ccccc2)S(C)(=O)=O)CC1,2%,-7%,11%,9,11%,/
CCCCCn1c(=O)c(C(=O)Nc2ccccn2)c(O)c2ccccc21,2%,/,?,-98*,/,?
COc1ccc(OCc2nn3c(-c4ccco4)nnc3s2)cc1,/,-30%,-10%,-27,?,-28%
Fc1ccc(NC(=S)NCCc2ccccc2)c(F)c1F,-6%,-21%,?,-74*,-10%,?
CC(=O)c1sc(Nc2nc3ccc(F)cc3s2)nc1C,?,?,-17%,24,?,-9%
COc1cccc(NC(=O)CN(C)S(=O)(=O)c2cccs2)c1,/,19%[46.1 µM],/,59,2%[46.1 µM],/
O=C(Cn1c(=O)c2cccn2c2ccccc21)NCCc1ccccc1,?,?,-5%,-23,/,11%
O=C(CSc1ncc2c(n1)-c1ccc(Cl)cc1N(Cc1ccccc1)S2(=O)=O)Nc1ccccc1C(F)(F)F,/,-27%[46.1 µM],/,8,/,/
O=C(Nc1ccc(Nc2ccccc2)cc1)C(Cl)Cl,-3%,?,?,-64*,?,-30%
Cc1cccnc1C(NC(=O)C1CCN(CCCOc2ccccc2)CC1)c1ccc(F)cc1 (centres undefined),/,/,/,41,/,/
Clc1ccc(C2=NNC(=NCc3ccccc3)SC2)cc1,?,20%,-26%,-79*,?,?
